Reference: the supplement of paper PMC11732987, “Enantioselective OTUD7B fragment discovery through chemoproteomics screening and high-throughput optimisation” (Communications Chemistry, 2025)

Assays:
Assay in all cases: log2 ratio of Biotin-Ahx-Ub-VS probe labelling (fragment/DMSO); higher = less target engagement (more negative = stronger competition), active = hit call of the paper (q ≤ 0.05, log2 ratio ≤ -1)
Details in all cases: compound concentration: 200 uM; treatment time: 3 h
USP42 = target: T1, USP42 (UniProt Q9H9J4)
T1 sequence (whole entry): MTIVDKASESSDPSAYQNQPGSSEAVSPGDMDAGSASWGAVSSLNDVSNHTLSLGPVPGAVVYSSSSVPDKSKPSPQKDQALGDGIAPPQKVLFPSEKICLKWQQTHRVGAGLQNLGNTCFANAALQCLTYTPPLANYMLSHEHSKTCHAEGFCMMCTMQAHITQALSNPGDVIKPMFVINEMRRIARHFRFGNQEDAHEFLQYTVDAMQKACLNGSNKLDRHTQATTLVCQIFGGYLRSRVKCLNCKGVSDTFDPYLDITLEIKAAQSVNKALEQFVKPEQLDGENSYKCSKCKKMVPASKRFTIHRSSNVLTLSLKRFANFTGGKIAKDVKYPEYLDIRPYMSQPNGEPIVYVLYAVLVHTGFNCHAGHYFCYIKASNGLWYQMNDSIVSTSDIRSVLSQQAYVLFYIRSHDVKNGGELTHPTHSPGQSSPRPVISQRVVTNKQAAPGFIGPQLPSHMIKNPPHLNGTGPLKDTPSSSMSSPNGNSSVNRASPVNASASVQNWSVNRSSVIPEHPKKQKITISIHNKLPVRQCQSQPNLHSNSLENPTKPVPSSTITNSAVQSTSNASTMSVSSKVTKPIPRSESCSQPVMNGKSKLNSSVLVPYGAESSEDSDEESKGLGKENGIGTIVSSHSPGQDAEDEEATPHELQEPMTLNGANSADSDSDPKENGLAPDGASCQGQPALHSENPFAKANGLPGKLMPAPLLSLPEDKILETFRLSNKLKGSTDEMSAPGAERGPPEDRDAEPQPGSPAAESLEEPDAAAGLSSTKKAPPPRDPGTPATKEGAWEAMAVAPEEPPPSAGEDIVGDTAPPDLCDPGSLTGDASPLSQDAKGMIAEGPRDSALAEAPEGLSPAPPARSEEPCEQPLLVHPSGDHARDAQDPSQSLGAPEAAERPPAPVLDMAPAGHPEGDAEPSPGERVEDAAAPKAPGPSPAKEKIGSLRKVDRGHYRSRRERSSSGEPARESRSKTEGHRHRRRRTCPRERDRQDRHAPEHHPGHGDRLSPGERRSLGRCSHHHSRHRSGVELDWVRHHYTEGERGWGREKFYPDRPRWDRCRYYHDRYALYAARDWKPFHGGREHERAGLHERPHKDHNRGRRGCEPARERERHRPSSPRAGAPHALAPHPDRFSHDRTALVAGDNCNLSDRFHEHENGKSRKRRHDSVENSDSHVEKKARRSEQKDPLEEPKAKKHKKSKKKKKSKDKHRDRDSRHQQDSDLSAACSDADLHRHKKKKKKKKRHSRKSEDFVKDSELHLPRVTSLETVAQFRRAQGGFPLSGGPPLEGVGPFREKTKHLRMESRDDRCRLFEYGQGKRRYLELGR
How it was run: (§1)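 HEK293T lysate, 495 µg per sample in Tris/CHAPS/IGEPAL buffer with protease inhibitors, was treated in triplicate with fragment at 200 µM or vehicle for 3 h and then with Biotin-Ahx-Ub-VS at 0.5 µM final for 1 h. Labelled DUBs were NeutrAvidin-enriched, digested with LysC and trypsin, and run by diaPASEF LC-MS/MS. Spectronaut label-free quantities were global-median-normalised, and values are average log2 fragment/vehicle ratios by unpaired t-test on proteins with ≥2 unique peptides.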

USP46 = USP46 (UniProt P62068)
How it was run: as §1

USP47 = target: T2, USP47 (UniProt Q96K76)
T2 sequence (whole entry): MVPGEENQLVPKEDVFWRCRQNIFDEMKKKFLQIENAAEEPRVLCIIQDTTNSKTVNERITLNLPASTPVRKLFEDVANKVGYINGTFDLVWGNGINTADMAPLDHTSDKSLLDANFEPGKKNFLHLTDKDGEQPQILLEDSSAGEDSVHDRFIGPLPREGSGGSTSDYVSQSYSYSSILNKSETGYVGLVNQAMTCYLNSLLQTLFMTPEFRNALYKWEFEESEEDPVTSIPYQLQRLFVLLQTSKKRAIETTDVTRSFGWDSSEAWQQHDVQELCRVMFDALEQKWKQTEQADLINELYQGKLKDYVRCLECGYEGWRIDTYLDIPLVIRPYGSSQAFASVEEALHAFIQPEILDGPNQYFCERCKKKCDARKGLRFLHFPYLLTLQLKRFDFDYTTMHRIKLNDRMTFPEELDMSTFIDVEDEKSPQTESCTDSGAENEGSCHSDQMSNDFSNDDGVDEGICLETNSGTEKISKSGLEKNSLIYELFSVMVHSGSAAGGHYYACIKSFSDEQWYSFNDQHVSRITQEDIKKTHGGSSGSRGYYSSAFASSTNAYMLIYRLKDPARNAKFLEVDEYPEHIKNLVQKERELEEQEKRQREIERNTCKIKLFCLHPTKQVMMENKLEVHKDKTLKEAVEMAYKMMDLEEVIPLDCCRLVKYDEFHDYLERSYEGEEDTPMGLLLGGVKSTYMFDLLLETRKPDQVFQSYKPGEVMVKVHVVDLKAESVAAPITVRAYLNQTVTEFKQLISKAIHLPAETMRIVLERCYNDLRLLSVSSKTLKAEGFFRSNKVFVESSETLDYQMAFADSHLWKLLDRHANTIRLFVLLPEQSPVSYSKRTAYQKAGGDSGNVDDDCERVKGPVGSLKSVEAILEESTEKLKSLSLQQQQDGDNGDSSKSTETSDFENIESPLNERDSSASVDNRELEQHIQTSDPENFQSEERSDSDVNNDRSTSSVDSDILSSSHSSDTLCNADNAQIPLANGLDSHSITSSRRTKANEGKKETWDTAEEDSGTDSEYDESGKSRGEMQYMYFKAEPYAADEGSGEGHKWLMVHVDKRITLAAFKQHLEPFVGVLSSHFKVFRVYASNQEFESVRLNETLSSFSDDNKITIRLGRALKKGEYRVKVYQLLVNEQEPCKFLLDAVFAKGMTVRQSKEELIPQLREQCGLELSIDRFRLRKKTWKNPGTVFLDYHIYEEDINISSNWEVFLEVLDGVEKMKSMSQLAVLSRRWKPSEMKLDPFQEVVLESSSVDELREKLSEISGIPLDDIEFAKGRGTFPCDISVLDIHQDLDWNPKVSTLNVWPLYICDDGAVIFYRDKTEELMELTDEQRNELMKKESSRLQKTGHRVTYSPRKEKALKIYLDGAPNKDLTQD
How it was run: as §1

USP48 = target: T3, USP48 (UniProt Q86UV5)
T3 sequence (whole entry): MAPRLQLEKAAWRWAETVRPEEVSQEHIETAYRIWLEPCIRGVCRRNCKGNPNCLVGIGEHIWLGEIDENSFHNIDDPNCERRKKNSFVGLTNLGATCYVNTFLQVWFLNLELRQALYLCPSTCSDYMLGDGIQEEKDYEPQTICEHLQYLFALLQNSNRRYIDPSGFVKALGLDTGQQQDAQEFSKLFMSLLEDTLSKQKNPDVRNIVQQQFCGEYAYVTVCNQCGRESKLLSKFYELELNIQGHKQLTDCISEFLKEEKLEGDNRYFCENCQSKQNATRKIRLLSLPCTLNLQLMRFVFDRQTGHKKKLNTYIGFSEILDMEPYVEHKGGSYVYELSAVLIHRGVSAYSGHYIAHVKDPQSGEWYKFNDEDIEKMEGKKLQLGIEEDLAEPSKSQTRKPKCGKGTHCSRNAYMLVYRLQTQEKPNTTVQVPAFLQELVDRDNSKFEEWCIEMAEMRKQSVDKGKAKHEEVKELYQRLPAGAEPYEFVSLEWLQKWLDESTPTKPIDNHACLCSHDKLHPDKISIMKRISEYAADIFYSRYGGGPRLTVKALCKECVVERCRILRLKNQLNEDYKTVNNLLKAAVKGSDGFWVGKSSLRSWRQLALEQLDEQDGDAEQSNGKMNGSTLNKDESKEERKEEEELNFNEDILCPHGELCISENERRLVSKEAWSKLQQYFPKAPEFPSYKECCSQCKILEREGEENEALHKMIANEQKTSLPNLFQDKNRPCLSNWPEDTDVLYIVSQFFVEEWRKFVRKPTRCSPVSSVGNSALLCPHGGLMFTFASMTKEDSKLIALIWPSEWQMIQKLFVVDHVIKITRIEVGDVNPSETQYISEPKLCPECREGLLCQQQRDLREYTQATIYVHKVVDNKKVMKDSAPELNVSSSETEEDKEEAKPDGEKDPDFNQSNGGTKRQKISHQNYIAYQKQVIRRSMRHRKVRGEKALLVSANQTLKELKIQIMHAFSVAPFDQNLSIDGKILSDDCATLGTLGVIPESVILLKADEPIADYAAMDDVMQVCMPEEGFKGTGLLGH
How it was run: as §1

USP5 = target: T4, USP5 (UniProt P45974)
T4 sequence (whole entry): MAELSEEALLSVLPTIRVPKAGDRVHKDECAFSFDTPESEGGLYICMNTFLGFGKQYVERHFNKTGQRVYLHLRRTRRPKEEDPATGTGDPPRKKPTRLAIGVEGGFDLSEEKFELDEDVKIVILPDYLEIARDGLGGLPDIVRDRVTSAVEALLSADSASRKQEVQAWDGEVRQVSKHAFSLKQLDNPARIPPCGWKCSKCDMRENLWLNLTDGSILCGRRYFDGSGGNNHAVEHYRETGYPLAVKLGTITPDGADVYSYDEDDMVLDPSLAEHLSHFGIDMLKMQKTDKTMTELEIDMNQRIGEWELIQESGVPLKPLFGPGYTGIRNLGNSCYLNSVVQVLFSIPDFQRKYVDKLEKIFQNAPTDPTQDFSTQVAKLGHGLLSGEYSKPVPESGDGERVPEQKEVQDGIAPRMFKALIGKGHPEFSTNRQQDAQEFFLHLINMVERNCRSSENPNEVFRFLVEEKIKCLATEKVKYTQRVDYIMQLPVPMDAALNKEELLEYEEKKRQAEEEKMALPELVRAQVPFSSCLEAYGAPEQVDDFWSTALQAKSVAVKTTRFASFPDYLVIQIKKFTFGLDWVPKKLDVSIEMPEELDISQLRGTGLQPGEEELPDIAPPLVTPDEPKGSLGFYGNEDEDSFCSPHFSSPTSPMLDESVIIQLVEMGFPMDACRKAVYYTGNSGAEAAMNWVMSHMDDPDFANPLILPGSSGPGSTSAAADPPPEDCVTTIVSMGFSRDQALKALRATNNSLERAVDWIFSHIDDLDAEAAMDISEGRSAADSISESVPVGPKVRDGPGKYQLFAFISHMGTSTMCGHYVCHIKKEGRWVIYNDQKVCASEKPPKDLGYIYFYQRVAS
How it was run: as §1

USP54 = USP54 (UniProt Q70EL1)
How it was run: as §1

USP7 = USP7 (UniProt Q93009)
How it was run: as §1

USP8 = target: T5, USP8 (UniProt P40818)
T5 sequence (whole entry): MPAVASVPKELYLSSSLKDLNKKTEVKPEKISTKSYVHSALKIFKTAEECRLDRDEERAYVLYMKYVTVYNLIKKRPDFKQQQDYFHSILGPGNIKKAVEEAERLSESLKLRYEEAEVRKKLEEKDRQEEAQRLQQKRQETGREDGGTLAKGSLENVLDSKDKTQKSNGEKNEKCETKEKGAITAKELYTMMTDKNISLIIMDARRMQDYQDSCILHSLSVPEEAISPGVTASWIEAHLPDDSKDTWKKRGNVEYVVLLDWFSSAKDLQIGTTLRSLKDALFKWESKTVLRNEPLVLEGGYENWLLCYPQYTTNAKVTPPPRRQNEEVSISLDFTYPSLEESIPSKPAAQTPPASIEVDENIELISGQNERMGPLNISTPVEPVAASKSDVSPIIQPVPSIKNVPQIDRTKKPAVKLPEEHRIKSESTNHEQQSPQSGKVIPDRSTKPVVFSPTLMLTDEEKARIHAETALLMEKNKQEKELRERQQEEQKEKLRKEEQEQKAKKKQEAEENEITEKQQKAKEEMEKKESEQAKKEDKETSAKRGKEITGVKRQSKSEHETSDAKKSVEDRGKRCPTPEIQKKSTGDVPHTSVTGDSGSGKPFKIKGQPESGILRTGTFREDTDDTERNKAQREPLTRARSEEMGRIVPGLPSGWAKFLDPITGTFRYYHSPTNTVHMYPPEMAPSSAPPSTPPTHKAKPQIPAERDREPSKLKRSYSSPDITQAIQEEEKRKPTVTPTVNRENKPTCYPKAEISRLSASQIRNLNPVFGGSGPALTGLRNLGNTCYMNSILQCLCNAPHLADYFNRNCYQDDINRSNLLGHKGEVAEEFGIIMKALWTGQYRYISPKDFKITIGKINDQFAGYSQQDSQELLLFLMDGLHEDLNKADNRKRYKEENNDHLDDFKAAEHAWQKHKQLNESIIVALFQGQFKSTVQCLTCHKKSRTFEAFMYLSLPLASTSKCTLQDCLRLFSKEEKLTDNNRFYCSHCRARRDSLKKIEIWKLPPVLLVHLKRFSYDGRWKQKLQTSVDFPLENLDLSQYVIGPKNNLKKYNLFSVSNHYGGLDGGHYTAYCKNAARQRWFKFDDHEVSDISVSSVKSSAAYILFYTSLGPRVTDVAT
How it was run: as §1

USP9X = USP9X (UniProt Q93008)
How it was run: as §1

UniProt O00487 = target: UniProt O00487
How it was run: as §1

Measured: log2 ratio of Biotin-Ahx-Ub-VS probe labelling

Chain of USP54 (Q70EL1 whole entry): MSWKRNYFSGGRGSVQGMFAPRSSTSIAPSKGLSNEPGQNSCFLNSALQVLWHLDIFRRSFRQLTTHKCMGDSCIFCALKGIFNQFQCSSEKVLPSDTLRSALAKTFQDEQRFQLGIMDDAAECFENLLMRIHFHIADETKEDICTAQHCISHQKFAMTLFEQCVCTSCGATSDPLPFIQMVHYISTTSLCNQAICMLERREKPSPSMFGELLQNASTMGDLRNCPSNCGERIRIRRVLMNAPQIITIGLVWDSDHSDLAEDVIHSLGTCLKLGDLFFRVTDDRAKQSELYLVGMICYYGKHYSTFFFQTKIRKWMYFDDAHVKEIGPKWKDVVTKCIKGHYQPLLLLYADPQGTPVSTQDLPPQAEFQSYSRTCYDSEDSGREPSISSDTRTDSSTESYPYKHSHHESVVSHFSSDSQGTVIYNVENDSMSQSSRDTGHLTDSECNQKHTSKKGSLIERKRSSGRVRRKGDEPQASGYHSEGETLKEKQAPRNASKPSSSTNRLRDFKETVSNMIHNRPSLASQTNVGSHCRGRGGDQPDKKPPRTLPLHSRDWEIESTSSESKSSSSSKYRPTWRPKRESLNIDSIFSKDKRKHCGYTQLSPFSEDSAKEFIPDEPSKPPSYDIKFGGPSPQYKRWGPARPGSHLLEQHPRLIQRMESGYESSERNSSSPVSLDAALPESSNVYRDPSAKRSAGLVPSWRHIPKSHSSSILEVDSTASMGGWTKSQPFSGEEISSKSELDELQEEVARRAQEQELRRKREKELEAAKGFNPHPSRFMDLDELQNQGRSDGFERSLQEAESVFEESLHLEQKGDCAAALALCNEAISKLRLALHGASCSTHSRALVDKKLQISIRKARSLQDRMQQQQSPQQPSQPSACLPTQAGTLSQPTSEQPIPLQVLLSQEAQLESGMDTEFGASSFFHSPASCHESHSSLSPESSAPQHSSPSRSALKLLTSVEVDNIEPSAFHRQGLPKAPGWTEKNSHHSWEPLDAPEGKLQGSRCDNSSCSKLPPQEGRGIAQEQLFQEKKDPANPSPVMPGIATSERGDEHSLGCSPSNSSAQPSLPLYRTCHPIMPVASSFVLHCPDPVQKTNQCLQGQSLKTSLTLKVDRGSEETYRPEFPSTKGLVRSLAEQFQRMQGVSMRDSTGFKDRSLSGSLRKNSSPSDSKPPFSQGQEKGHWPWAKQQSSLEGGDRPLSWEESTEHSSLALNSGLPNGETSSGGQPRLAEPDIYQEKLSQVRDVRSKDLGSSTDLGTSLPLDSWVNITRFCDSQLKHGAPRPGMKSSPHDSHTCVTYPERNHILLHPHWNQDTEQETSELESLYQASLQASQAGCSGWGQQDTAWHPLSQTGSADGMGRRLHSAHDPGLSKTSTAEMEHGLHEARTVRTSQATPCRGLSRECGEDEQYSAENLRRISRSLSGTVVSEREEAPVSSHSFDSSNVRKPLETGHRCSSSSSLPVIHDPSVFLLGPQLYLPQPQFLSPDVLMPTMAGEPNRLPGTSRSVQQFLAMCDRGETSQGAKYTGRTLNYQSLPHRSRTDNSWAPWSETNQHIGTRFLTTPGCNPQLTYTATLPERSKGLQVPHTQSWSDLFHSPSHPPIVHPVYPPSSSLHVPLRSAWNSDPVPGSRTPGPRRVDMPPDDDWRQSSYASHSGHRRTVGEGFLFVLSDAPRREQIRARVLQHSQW
Chain of USP46 (P62068 whole entry): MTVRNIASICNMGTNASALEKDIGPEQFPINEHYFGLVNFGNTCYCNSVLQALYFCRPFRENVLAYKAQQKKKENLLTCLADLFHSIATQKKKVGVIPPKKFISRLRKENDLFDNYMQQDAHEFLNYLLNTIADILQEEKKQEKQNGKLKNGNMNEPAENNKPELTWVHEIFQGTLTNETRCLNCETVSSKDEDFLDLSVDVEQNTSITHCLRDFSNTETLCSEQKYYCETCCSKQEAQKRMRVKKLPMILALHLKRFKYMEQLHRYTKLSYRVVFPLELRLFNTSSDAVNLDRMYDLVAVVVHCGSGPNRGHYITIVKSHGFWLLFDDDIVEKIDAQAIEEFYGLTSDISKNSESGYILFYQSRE
Chain of USP9X (Q93008 whole entry): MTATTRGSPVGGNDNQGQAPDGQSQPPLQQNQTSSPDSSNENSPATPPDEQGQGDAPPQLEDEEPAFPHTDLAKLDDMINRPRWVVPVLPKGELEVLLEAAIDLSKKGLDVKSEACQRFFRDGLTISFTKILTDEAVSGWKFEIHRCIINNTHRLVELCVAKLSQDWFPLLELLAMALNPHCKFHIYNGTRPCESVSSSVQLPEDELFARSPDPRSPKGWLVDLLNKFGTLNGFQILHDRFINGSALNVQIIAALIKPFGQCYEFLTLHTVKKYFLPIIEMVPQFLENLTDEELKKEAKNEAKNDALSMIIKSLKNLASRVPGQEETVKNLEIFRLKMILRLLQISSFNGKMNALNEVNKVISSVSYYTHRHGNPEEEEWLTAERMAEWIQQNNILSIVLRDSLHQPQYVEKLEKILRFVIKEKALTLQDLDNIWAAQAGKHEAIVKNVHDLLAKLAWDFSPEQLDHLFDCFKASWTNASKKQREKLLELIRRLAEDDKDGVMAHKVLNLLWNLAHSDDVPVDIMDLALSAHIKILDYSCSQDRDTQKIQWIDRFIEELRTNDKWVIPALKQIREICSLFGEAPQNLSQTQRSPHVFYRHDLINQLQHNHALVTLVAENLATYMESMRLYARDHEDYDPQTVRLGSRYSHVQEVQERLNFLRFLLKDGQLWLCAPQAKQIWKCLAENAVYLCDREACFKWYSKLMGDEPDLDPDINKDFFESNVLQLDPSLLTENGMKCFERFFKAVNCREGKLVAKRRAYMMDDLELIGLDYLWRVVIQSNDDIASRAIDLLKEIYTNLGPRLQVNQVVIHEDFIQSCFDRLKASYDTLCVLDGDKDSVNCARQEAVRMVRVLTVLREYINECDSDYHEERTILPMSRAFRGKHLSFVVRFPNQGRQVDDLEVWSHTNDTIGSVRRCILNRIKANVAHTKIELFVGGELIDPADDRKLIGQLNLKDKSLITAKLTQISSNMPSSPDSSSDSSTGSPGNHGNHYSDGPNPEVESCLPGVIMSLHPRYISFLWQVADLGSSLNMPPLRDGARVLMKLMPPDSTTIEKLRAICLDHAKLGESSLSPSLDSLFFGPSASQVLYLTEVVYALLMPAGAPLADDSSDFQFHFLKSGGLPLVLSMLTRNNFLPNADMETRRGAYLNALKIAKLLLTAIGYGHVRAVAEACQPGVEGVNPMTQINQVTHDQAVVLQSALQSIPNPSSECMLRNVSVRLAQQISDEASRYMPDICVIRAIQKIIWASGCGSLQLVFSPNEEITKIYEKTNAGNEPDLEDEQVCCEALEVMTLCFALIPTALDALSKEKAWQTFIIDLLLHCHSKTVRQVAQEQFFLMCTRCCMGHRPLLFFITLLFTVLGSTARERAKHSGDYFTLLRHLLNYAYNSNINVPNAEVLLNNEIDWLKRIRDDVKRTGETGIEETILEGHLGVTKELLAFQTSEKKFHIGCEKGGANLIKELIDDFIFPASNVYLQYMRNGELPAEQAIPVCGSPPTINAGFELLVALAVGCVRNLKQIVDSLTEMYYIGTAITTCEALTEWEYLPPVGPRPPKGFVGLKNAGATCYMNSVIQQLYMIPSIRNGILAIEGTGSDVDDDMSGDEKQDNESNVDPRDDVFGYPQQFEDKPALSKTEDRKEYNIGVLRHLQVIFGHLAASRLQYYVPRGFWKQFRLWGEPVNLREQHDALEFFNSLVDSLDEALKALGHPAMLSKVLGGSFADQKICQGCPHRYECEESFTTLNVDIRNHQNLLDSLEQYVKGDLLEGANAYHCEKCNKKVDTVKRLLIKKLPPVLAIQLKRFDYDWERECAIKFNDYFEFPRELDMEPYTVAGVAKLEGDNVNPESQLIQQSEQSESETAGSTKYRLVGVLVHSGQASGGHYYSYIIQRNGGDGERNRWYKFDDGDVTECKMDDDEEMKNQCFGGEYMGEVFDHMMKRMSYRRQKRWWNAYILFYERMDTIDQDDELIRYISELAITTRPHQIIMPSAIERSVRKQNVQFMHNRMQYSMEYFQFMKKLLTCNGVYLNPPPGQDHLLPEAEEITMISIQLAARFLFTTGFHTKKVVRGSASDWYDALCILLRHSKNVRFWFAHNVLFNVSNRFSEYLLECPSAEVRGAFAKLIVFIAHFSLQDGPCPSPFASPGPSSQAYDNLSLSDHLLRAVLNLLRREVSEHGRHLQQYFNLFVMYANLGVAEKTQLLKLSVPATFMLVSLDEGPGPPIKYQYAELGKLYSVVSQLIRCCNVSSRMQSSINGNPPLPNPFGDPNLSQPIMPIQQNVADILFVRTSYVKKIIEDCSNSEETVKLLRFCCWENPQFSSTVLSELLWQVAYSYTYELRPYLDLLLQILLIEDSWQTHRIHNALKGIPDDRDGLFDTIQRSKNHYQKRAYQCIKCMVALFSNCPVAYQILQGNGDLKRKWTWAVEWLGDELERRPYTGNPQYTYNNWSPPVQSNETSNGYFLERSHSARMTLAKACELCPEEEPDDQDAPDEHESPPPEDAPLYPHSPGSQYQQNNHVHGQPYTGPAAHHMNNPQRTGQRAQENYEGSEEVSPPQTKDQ
Chain of UniProt O00487 (O00487 whole entry): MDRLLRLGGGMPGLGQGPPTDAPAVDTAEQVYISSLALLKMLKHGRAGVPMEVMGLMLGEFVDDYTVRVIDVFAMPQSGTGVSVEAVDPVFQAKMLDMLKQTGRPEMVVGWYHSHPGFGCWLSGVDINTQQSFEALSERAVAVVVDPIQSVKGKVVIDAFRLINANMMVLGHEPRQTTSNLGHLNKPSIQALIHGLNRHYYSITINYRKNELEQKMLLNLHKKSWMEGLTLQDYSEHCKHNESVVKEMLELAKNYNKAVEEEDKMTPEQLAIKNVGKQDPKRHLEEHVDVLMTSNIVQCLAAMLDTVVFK

NC(=O)C(Cc1ccccc1)NC(=O)CCl (stereo not given)
inactive: USP42 -0.119 | USP46 0.0497 | USP47 -0.239 | USP48 -0.238 | USP5 0.0132 | USP54 0.357 | USP7 -0.174 | USP8 -0.047 | USP9X -0.099 | UniProt O00487 -0.162
